Test [1] can be described thus: qHTS assay to identify small molecule antagonists of the glucocorticoid receptor (GR) signaling pathway - cell viability counter screen (AID 720693). Further: nearly all actives have a fitted effect of over 55% in size. For orientation: Quantitative high-throughput screening tests each substance at several concentrations.
Test [2] is described as follows: qHTS assay for identifying genotoxic compounds that show differential cytotoxicity against isogenic chicken DT40 cell lines with known DNA damage response pathways - wild type cell line (AID 743012). Further: nearly all actives have a fitted effect of over 60% in size. Further: potency means the concentration at half of the fitted maximal effect. Summed up:
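Cytotoxicity in repair-proficient parental chicken DT40 cells serves as the comparator for Rad54/Ku70- and Rev3-deficient lines. Cells were exposed to compounds for 40 h at 37 C/5% CO2, and ATP-based luminescence (CellTiter-Glo) measured viability.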

A short description of test [3]: qHTS assay for identifying genotoxic compounds that show differential cytotoxicity against isogenic chicken DT40 cell lines with known DNA damage response pathways - Rev3 mutant cell line (AID 743014). Further: nearly all actives have a fitted effect of over 55% in size. Further: potency means the concentration at half of the fitted maximal effect.
Test [4] in a line: qHTS assay for identifying genotoxic compounds that show differential cytotoxicity against isogenic chicken DT40 cell lines with known DNA damage response pathways - Rad54/Ku70 mutant cell line (AID 743015). Further: nearly all actives have a fitted effect of over 60% in size. Further: potency means the concentration at half of the fitted maximal effect.
A short description of test [5]: qHTS assay to identify small molecule antagonists of the androgen receptor (AR) signaling pathway - cell viability counter screen (AID 743033; further: nearly all actives have a fitted effect of over 45% in size).
The target in test [6] is Androgen receptor (Homo sapiens) (UniProt P10275). Description: qHTS assay to identify small molecule agonists of the androgen receptor (AR) signaling pathway (AID 743036; active means well fitted activation curve with a large enough effect in the signal ratio in the repeat runs, with a control signal flat, not every such curve was filed as active; the % refers to the signal ratio). The gist of the method:
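AR-UAS-bla HEK293 cells, plated 4 h before dosing, were treated with compound for 16 h at 37C. beta-Lactamase reporter read after 2 h with LiveBLAzer B/G FRET substrate at room temperature.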

Test [7] shares this target. As to the kind of experiment: qHTS assay to identify small molecule agonists of the androgen receptor (AR) signaling pathway using the MDA cell line (AID 743040; further: nearly all actives have a fitted effect of over 20% in size). The gist of the method:
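Cell-based luciferase reporter: MDA-kb2, MMTV promoter (AR + GR response elements). 16 h compound exposure at 37C; ONE-Glo, 30 min RT, luminescence.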

The target is the same in test [8]. Description: qHTS assay to identify small molecule antagonists of the androgen receptor (AR) signaling pathway using the MDA cell line (AID 743042; further: nearly all actives have a fitted effect of over 55% in size). The gist of the method:
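MDA-kb2 cells (human breast carcinoma, stably carrying an MMTV-luciferase reporter responsive to AR and GR) were plated at 3,000 cells/well and preincubated 5 hr at 37C, then given compound plus R1881 agonist for 16 h. ONE-Glo luminescence was read.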

Test [9] concerns thyroid hormone receptor (rat, GH3 cells). Description: qHTS assay to identify small molecule agonists of the thyroid receptor (TR) signaling pathway (AID 743066; calls by dose curve).
The target in test [10] is Estrogen receptor (Homo sapiens) (UniProt P03372). As to the kind of experiment: qHTS assay to identify small molecule antagonists of the estrogen receptor alpha (ER-alpha) signaling pathway (AID 743069; active means well fitted curve in the direction sought with a large enough effect in the signal ratio in the repeat runs, not every such curve was filed as active; the % refers to the signal ratio). Summed up:
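A 17beta-estradiol challenge was applied right after compound transfer to ER-alpha-UAS-bla HEK293 cells previously kept in charcoal-stripped serum. Plates stood 18 hr at 37C and 5% CO2; fluorescence was read following 2 hr FRET substrate loading at room temperature.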

Test [11] can be described thus: qHTS assay to identify small molecule antagonists of the estrogen receptor alpha (ER-alpha) signaling pathway - cell viability counter screen (AID 743074; calls by dose curve;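 further: HEK293 cells carrying ER-alpha-UAS-bla reporter stimulated with 17beta-estradiol; nearly all actives have a fitted effect of over 45% in size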).
Test [12] addresses Estrogen receptor (Homo sapiens) (UniProt P03372). Description: qHTS assay to identify small molecule agonists of the estrogen receptor alpha (ER-alpha) signaling pathway (AID 743075; calls by dose curve;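 further: HEK293 GripTite cells with ER-alpha and UAS-driven beta-lactamase reporter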).
For test [13] the target is unchanged. Description: qHTS assay to identify small molecule agonists of the estrogen receptor alpha (ER-alpha) signaling pathway using the BG1 cell line (AID 743079). Further: nearly all actives have a fitted effect of over 20% in size.
A short description of test [14]: qHTS assay to identify small molecule antagonists of the estrogen receptor alpha (ER-alpha) signaling pathway using the BG1 cell line - cell viability counter screen (AID 743081).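 Further: compound given together with 17beta-estradiol as the ER stimulus; nearly all actives have a fitted effect of over 45% in size.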 Further: potency means the concentration at half of the fitted maximal effect.
The target in the next test is Aromatase (Homo sapiens) (UniProt P11511). Description: qHTS assay to identify aromatase inhibitors (AID 743083). Further: series mostly up to about 70 µM; nearly all actives have a fitted effect of over 55% in size.
Chain of Aromatase (Homo sapiens) (P11511 whole entry, looked up): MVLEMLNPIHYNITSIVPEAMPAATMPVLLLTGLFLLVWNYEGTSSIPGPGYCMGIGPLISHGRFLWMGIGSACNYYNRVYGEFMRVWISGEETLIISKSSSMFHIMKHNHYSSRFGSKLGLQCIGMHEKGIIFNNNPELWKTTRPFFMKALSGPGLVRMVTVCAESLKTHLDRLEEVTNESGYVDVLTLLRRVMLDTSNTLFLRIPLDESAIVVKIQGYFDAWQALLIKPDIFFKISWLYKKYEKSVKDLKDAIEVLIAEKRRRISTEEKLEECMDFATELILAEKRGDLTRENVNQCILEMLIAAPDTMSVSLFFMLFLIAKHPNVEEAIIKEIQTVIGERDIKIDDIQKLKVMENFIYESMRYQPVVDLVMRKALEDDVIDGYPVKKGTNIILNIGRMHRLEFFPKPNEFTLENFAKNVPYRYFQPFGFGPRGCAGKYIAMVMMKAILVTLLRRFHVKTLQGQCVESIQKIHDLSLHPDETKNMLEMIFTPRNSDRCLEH
Test [15] in a line: qHTS assay to identify small molecule antagonists of the androgen receptor (AR) signaling pathway using the MDA cell line - cell viability counter screen (AID 743041; further: nearly all actives have a fitted effect of over 45% in size). Summed up:
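In this qHTS counter assay, fluorescence intensity after CellTiter-Fluor addition indicated viability of MDA-kb2 AR-luc cells given compounds and R1881 for 16 h at 37C.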

The nature of test [16]: qHTS assay to identify small molecule antagonists of the thyroid receptor (TR) signaling pathway - cell viability counter screen (AID 743064). Further: nearly all actives have a fitted effect of over 50% in size. Summed up: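 GH3.TRE-Luc rat pituitary cells dosed after 4 hr plating, co-stimulated with T3 at 1 nM final, incubated 23.5 h at 37 C. Viability measured in the same wells by CellTiter-Fluor fluorescence after 30 min further at 37 C.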

The nature of test [17]: qHTS assay to identify small molecule antagonists of the thyroid receptor (TR) signaling pathway (AID 743065). Further: nearly all actives have a fitted effect of over 55% in size. Further: potency means the concentration at half of the fitted maximal effect. Summed up: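 GH3.TRE-Luc rat pituitary cells carrying two TR response elements driving luciferase were plated for 4 h, given compound plus 1 nM T3 (final), and incubated 23.5 h at 37 C. ONE-Glo luminescence measured reporter inhibition; CellTiter-Fluor fluorescence tracked cytotoxicity.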

Test [18] can be described thus: qHTS assay to identify small molecule antagonists of the estrogen receptor alpha (ER-alpha) signaling pathway using the BG1 cell line (AID 743080; calls by dose curve;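 further: BG1 cells stimulated with 17beta-estradiol alongside compound; series mostly up to about 70 µM; nearly all actives have a fitted effect of over 25% in size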). The gist of the method: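 Readout is ONE-Glo luminescence, taken 30 min at room temperature after reagent addition, preceded by a CellTiter-Fluor viability read; BG1-Luc-4E2 cells had received compound and 17beta-estradiol for 21.5 h at 37 C.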

Test [19] concerns the target Androgen receptor (Homo sapiens) (UniProt P10275). As to the kind of experiment: qHTS assay to identify small molecule antagonists of the androgen receptor (AR) signaling pathway (AID 743035; active means well fitted inhibition curve with a large enough effect in the signal ratio in the repeat runs, not every such curve was filed as active; the % refers to the signal ratio). Summed up:
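Steps: seed AR-UAS-bla GripTite HEK293 cells, incubate 4 h at 37C; pin in test compound, then add agonist R1881; incubate 16 h at 37C; add LiveBLAzer B/G FRET substrate, 2 h at room temperature; read fluorescence.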

Records with an inconclusive call do not appear. Calls of active or inactive are those of the source. Unless noted, the call rests on the fitted dose curve; in most records, active means well fitted curve in the direction sought with a large enough effect in the repeat runs; inconclusive means weak or mixed curves; inactive means no such curve, though single readings can be large; an effect the other way counts as inactive or inconclusive.

Chain of Estrogen receptor (Homo sapiens) (P03372 whole entry, looked up): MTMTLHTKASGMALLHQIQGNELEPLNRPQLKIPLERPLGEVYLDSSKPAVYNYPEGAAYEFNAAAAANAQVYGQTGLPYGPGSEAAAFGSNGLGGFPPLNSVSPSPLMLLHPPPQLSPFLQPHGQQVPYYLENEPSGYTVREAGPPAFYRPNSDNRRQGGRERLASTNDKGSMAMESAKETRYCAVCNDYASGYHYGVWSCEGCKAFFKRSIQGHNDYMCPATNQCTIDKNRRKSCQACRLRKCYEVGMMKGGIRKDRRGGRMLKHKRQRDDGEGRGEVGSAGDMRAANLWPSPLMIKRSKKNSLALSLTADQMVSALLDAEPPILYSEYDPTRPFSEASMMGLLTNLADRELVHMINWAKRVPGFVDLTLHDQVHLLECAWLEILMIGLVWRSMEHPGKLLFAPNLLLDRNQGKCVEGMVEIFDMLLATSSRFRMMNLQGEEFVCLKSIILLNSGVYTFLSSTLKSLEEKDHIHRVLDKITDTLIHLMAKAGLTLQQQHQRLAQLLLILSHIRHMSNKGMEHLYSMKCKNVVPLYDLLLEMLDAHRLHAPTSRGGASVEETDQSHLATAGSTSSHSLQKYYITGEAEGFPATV
Chain of Androgen receptor (Homo sapiens) (P10275 whole entry, looked up): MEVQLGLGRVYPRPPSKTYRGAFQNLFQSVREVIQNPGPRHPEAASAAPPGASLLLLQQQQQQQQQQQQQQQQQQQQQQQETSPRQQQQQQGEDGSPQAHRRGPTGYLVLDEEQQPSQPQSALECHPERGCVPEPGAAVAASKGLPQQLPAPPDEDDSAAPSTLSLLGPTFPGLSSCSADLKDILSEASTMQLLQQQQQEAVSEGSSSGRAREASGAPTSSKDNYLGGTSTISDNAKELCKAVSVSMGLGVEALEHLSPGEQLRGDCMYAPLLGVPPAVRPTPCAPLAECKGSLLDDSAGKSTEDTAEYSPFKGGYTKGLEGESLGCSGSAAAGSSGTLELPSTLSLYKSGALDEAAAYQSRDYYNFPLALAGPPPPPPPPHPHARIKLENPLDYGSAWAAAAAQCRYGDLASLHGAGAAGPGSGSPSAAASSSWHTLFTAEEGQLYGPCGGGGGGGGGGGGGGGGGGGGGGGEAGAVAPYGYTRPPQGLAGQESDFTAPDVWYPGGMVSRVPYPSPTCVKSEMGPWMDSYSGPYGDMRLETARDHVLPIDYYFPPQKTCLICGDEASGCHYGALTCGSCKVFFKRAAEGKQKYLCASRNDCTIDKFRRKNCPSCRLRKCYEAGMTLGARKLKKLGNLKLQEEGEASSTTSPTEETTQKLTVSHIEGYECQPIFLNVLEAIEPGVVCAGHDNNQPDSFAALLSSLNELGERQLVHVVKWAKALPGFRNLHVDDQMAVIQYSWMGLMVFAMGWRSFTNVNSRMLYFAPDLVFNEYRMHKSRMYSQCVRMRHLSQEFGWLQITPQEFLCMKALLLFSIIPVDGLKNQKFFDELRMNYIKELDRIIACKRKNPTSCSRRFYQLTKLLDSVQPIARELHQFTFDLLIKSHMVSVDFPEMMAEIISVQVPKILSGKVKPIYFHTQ

Turning to `CC1CC(CC2CCC(N)C(C)C2)CCC1N` (stereo unspecified), the Potency entry in test [1], in test [5], in test [7], in test [8], in [9] and in [10] was “inactive” each time. Besides, the Potency result (in [11]; in [12]; in [13]; with Aromatase (Homo sapiens)) was “inactive” in each case. Further, the Potency in test [2] is 7.82 µM (active); in [3], 2.47 µM (active); in test [4] it was 9.85 µM (active); in [14] it was 31.1 µM (active). Also, the molecule was classed as inactive in [6].

With `CCOc1nc(F)cc2nc(S(=O)(=O)Nc3c(Cl)cccc3Cl)nn12`, the Potency result in [1], in test [2], in test [3], in [4], in test [5] and in test [15] was “inactive” in each case. Also, the Potency result in test [16], in [17], in [9], in test [10], in test [11] and in [12] was “inactive” each time. Moreover, the Potency result (in [13]; in [18]; in test [14]; with Aromatase (Homo sapiens)) was “inactive” in each case.

Consider `N#CCc1ccccc1`, for which the Potency result in test [1], in [2], in test [3], in test [4], in test [5] and in test [15] was “inactive” in each case. Besides, the Potency result in test [16], in test [17], in test [9], in [10], in test [11] and in test [12] was “inactive” in each case. The Potency result (in test [13]; in test [18]; in test [14]; with Aromatase (Homo sapiens)) was “inactive” in each case.

Turning to `ClCC(Br)CBr` (stereo unspecified), the Potency entry in [1], in [2], in test [3], in test [4], in test [5] and in test [15] was “inactive” each time. For the same molecule, the Potency result in test [16], in test [17], in [9], in test [10], in [11] and in [12] was “inactive” in each case. Also, the Potency entry (in test [13]; in test [18]; in test [14]; in the test with Aromatase (Homo sapiens)) was “inactive” in each case.

`CCN(C)N=O`: the Potency result in test [1], in test [2], in test [3], in test [4], in test [5] and in test [15] was “inactive” each time. For the same molecule, the Potency entry in test [16], in test [17], in [9], in [10], in test [11] and in test [12] was “inactive” each time. The Potency result (in [13]; in test [18]; in test [14]; in the test with Aromatase (Homo sapiens)) was “inactive” throughout.

On to `COC(=O)C(C)N(C(=O)Cc1ccccc1)c1c(C)cccc1C` (stereo unspecified), for which the Potency entry in test [1], in test [5], in test [7], in test [15], in test [16] and in test [9] was “inactive” each time. The Potency entry in test [10], in [11], in test [12], in test [13], in test [18] and in [14] was “inactive” in each case. Further, the Potency result with Aromatase (Homo sapiens) is “inactive”. Also, the Potency in [2] is 8.63 µM (active); in test [3] it was 9.69 µM (active); in test [4], 15.4 µM (active); in [17] it was 61.1 µM (active).

For the molecule `Cc1ccc2ccccc2c1`, the Potency result in [1], in test [2], in test [3], in [4], in [5] and in test [19] was “inactive” throughout. The Potency result in [7], in [15], in test [8], in test [16], in test [17] and in test [9] was “inactive” each time. In addition, the Potency entry in [10], in test [11], in [12], in test [13], in test [18] and in test [14] was “inactive” throughout. The Potency entry in the test with Aromatase (Homo sapiens) was “inactive”. Besides, in test [6], the call was inactive.

As to `C=CCOC(C)=O`, the Potency entry in test [1], in test [2], in test [3], in test [4], in [5] and in [19] was “inactive” in each case. Also, the Potency result in [7], in [15], in [8], in test [16], in test [17] and in [9] was “inactive” each time. The Potency entry in test [10], in [11], in test [12], in test [13], in [18] and in test [14] was “inactive” in each case. Also, in the test with Aromatase (Homo sapiens), the Potency result was “inactive”. Besides, the molecule was called inactive in test [6].

(Values after PubChem BioAssay (Tox21).)
